Experimental data taken from the antibiotic and cytotoxicity screens of Wong et al. (2023).
The whole screen tested about 39,000 compounds, of which about 3,300 (8.5%) were called active. For the sample, actives were picked, then their nearest neighbours and some compounds at random.

What follows are compounds tested on HepG2 (assay: cytotoxicity call (relative viability < 0.9)). Conditions: 10 µM.

Row | Structure (SMILES) | cytotoxicity call
1 | COCC(=O)Nc1ccc2c(c1)C(=O)N(C)[C@H]1CC[C@@H](CC(=O)NCc3ccc(OC)cc3)O[C@@H]1CO2 | inactive
2 | COc1ccc(NC(=O)Nc2ccc3c(c2)C(=O)N([C@H](C)CO)C[C@@H](C)[C@H](CN(C)Cc2ccc(C(F)(F)F)cc2)OCCCC[C@H](C)O3)cc1 | inactive
3 | COc1ccc(S(=O)(=O)Nc2ccc3c(c2)C(=O)N([C@@H](C)CO)C[C@H](C)[C@@H](CN(C)C(=O)Nc2ccc(F)cc2)OCCCC[C@H](C)O3)cc1 | active
4 | O=C1/C(=C/c2cn(-c3ccccc3)nc2-c2ccc(OCc3ccc(Cl)cc3)cc2)SC(=S)N1CCS(=O)(=O)O | inactive
5 | Cc1ccc(-c2ccc3c(c2)O[C@@H](CN(C)C(=O)NC(C)C)[C@H](C)CN([C@@H](C)CO)S3(=O)=O)cc1 | inactive
6 | NC(=O)CC1=NC(=O)CS1 | inactive
7 | C[C@H](CO)N1C[C@H](C)[C@@H](CN(C)CC2CC2)OCCCC[C@H](C)Oc2ccc(NC(=O)Nc3ccc(F)cc3)cc2C1=O | inactive
8 | C[C@@H]1CCCCO[C@H](CN(C)S(=O)(=O)c2ccc(Cl)cc2)[C@@H](C)CN([C@H](C)CO)C(=O)c2cc(NS(=O)(=O)c3ccccc3)ccc2O1 | inactive
9 | C[C@H]1O[C@@H](O[C@H]2[C@@H](O)[C@@H](O)[C@@H](O[C@H]3CC[C@]4(C)[C@H]5CC=C6[C@H]7CC(C)(C)[C@H]8C[C@]7(C(=O)O8)[C@@H](O)C[C@]6(C)[C@@]5(C)CC[C@H]4C3(C)C)O[C@@H]2CO)[C@@H](O)[C@@H](O[C@H]2OC[C@@H](O)[C@@H](O)[C@@H]2O)[C@@H]1O | inactive
10 | C[C@@H]1CCCCO[C@@H](CN(C)Cc2ccc(C(F)(F)F)cc2)[C@H](C)CN([C@@H](C)CO)C(=O)c2cc(NC(=O)Nc3ccccc3)ccc2O1 | inactive
11 | C[C@@H]1CN([C@H](C)CO)C(=O)c2cc(NC(=O)CCN3CCOCC3)ccc2O[C@H]1CN(C)C(=O)Nc1ccc2c(c1)OCO2 | active
12 | C=CCOC(=O)[C@@H]1[C@H]2C(=O)O[C@H](c3ccccc3)[C@H](c3ccccc3)N2[C@H](c2ccc(OCCOC(=O)[C@H]3C[C@H]4C(=O)N[C@@H](CCCCNC(C)=O)C(=O)N4[C@H]3c3cccc(OCCO)c3)cc2)[C@@]12C(=O)Nc1ccc(I)cc12 | inactive
13 | COCCCCC(=NOCCN)c1ccc(C(F)(F)F)cc1.O=C(O)C=CC(=O)O | active
14 | COc1ccc(NC(=O)N2C[C@@H](O)COC[C@@H]3O[C@@H](CC(=O)NCc4ccccc4OC)CC[C@H]32)cc1 | inactive
15 | C[C@@H]1CN([C@@H](C)CO)C(=O)c2cc(NC(=O)NC3CCCCC3)ccc2O[C@@H](C)CCCCO[C@H]1CN(C)C(=O)c1ccccc1 | inactive
16 | FC(F)(F)c1ccccc1-c1ncc(-c2ccccc2)o1 | inactive
17 | CC(C)NC(=O)N(C)C[C@@H]1Oc2ccc(NS(=O)(=O)c3ccc(F)cc3)cc2C(=O)N([C@H](C)CO)C[C@H]1C | inactive
18 | COC(=O)C[C@@H]1CC[C@H]2[C@@H](COC[C@@H](O)CN2S(=O)(=O)c2ccccc2C)O1 | inactive
19 | C[C@@H]1CN([C@H](C)CO)S(=O)(=O)c2ccc(C#Cc3ccncc3)cc2O[C@H]1CN(C)S(=O)(=O)c1ccc(F)cc1 | active
20 | Cc1cc(Cn2c(=O)n(Cc3cnc(C)s3)c(=O)c3cc(S(=O)(=O)NC4(C)CC4)ccc32)n(C)n1 | inactive
21 | COc1ccc(S(=O)(=O)N(C)C[C@H]2OCCCC[C@H](C)Oc3ccc(NS(=O)(=O)c4ccc(Cl)cc4)cc3C(=O)N([C@H](C)CO)C[C@H]2C)cc1 | active

Row | Structure (SMILES) | cytotoxicity call
22 | COc1ccc(CNCC(=O)O)cc1 | inactive
23 | CC(=O)N[C@H]1[C@@H](OCc2ccccc2)O[C@H](C(=O)O)[C@@H](OC(C)=O)[C@@H]1OC(C)=O | inactive
24 | C[C@H](CO)N1C[C@H](C)[C@@H](CN(C)Cc2ccccc2)Oc2ccc(NS(=O)(=O)c3cn(C)cn3)cc2C1=O | inactive
25 | CC(C)c1nc2cc3sc(C(C)C)nc3cc2s1 | inactive
26 | COc1cccc(c1)CN1CC[C@]2(CC1)CN([C@H](CO)c1c2c2ccc(cc2n1C)OC)C(=O)Nc1ccc(cc1)F | inactive
27 | C[C@H]1CN([C@@H](C)CO)C(=O)c2cc(C#CCN(C)C)cnc2O[C@@H]1CN(C)Cc1ccc2c(c1)OCO2 | inactive
28 | CN1CCN(C(=O)C[C@H]2C[C@H]3c4cc(NS(=O)(=O)c5ccc(F)cc5)ccc4O[C@H]3[C@@H](CO)O2)CC1 | inactive
29 | C[C@@H]1CN([C@H](C)CO)C(=O)c2cccc(NS(=O)(=O)c3cccs3)c2O[C@@H]1CN(C)Cc1ccc(Cl)c(Cl)c1 | inactive
30 | C[C@@H]1CCCCO[C@@H](CN(C)C(=O)Nc2ccccc2)[C@@H](C)CN([C@H](C)CO)C(=O)c2cc(NS(=O)(=O)c3cccs3)ccc2O1 | inactive
31 | CCC(=O)Nc1ccc2c(c1)OC[C@@H](C)N(C(=O)CN1CCOCC1)C[C@@H](C)[C@H](OC)CN(C)C2=O | inactive
32 | C[C@H](CO)N1C[C@H](C)[C@H](CN(C)C(=O)Nc2cccc3ccccc23)OCCCC[C@H](C)Oc2ccc(NS(=O)(=O)c3ccc(Cl)cc3)cc2C1=O | inactive
33 | O=C(C[C@@H]1CC[C@@H]2[C@H](COC[C@H](O)CN2S(=O)(=O)c2ccc(Cl)cc2)O1)N[C@@H]1CCN(Cc2ccccc2)C1 | active
34 | C[C@H](CO)N1C[C@H](C)[C@@H](CN(C)C)Oc2ccc(NC(=O)Cc3cn(C)c4ccccc34)cc2CC1=O | inactive
35 | C[C@H]1CN([C@@H](C)CO)C(=O)c2cc(NC(=O)c3ccncc3)ccc2O[C@H]1CN(C)S(=O)(=O)c1ccccc1 | inactive
36 | S=c1[nH]c2ccccc2s1 | inactive
37 | Cc1ccc(S(=O)(=O)Nc2ccc3c(c2)C(=O)N([C@H](C)CO)C[C@H](C)[C@@H](CN(C)C(=O)c2ccccc2)OCCCC[C@H](C)O3)cc1 | inactive
38 | Nc1cncc(Cl)n1 | inactive
39 | O=C(Nc1ccc(-c2nc3cc(NC(=O)c4ccccc4Cl)ccc3o2)cc1)c1ccccc1Cl | active
40 | COc1ccc2c3c([nH]c2c1)[C@@H](CO)N(Cc1ccccc1)C[C@]13CCN(CC1)C(=O)Nc1cccc(c1)F | inactive
41 | C[C@@H]1CCCCO[C@@H](CN(C)C(=O)Nc2ccccc2)[C@H](C)CN([C@@H](C)CO)C(=O)c2cc(NS(=O)(=O)c3cccs3)ccc2O1 | inactive
42 | C[C@@H]1CN([C@H](C)CO)C(=O)c2cccc(NC(=O)NC3CCCCC3)c2O[C@H]1CN(C)Cc1ccc(Cl)c(Cl)c1 | inactive

Row | Structure (SMILES) | cytotoxicity call
43 | COc1ccc(NC(=O)Nc2ccc3c(c2)C(=O)N([C@H](C)CO)C[C@H](C)[C@@H](CN(C)CC2CC2)OCCCC[C@H](C)O3)cc1 | inactive
44 | COc1ccc(C(=O)NC(CO)(CO)CO)cc1OC | inactive
45 | C[N+](C)(C)CCCCNC(=O)[C@H]1C[C@H]2C(=O)N[C@@H](Cc3ccccc3)C(=O)N2[C@H]1c1cccc(OCCO)c1 | inactive
46 | C[C@@H]1CCCCO[C@H](CN(C)Cc2ccc(C(F)(F)F)cc2)[C@H](C)CN([C@@H](C)CO)C(=O)c2cc(NC(=O)Nc3ccccc3)ccc2O1 | active
47 | C[C@@H]1CN([C@@H](C)CO)C(=O)c2cc(C#C[C@@H](C)O)cnc2O[C@@H]1CN(C)C(=O)CN1CCOCC1 | inactive
48 | Cc1ccc(S(=O)(=O)N[C@@H]2CC[C@H](CCNC(=O)CN3CCOCC3)O[C@H]2CO)cc1 | inactive
49 | C[C@H]1CCc2[nH]c3ccccc3c2C1 | active
50 | C[C@@H]1CCCCO[C@@H](CN(C)Cc2ccccc2)[C@H](C)CN([C@@H](C)CO)C(=O)c2cc(NS(=O)(=O)c3cccs3)ccc2O1 | inactive
51 | O=C1c2ccccc2[C@](Cc2ccccc2I)(C(=O)NCC(F)(F)F)[C@H](c2ccc(CO)cc2)N1C1CCCCC1 | inactive
52 | CC(=O)N[C@@H]1C[C@H](O)[C@@H](O)CCC(=O)N[C@H](c2ccccc2)COC1=O | inactive
53 | C[C@H](CO)N1C[C@H](C)[C@H](CN(C)Cc2ccc(C(=O)Nc3ccccc3N)cc2)OCc2cnnn2CCCC1=O | inactive
54 | Cc1ccc(S(=O)(=O)N(C)C[C@H]2OCCCC[C@@H](C)Oc3ccc(NC(=O)Nc4c(C)noc4C)cc3C(=O)N([C@H](C)CO)C[C@@H]2C)cc1 | inactive
55 | C[C@H](CO)N1C[C@H](C)[C@@H](CN(C)C(=O)NC2CCCCC2)Oc2ccc(NC(=O)Nc3cccc4ccccc34)cc2CC1=O | inactive
56 | C[C@@H]1CCCCO[C@@H](CN(C)Cc2ccc(C(=O)O)cc2)[C@@H](C)CN([C@H](C)CO)C(=O)c2cc(NS(=O)(=O)c3ccc(F)cc3)ccc2O1 | inactive
57 | Cc1ccc(S(=O)(=O)N2CCNCC2)cc1 | inactive
58 | C[C@@H]1CCCCO[C@H](CN(C)C(=O)Nc2ccc(F)cc2)[C@H](C)CN([C@@H](C)CO)C(=O)c2cc(NS(=O)(=O)c3ccc(Cl)cc3)ccc2O1 | inactive
59 | Cc1cc2nc3ccc(N(C)C)cc3[s+]c2cc1N.[Cl-] | active
60 | C[C@@H]1CN([C@@H](C)CO)C(=O)c2c(c3ccccc3n2C)-c2ccccc2CO[C@H]1CN(C)C(=O)c1ccc(F)cc1 | inactive
61 | O=C(N[C@H](c1ccc(Cl)cc1)c1ccccn1)C1CCN(CCOc2ccc(Cl)cc2Cl)CC1 | inactive
62 | CC(C)CC#Cc1ccc2c(c1)O[C@@H](CN(C)C(=O)c1cccnc1)[C@@H](C)CN([C@H](C)CO)S2(=O)=O | inactive
63 | COCC#Cc1ccc2c(c1)O[C@@H](CN(C)C(=O)c1ccccc1)[C@H](C)CN([C@H](C)CO)S2(=O)=O | inactive
